# Bioassay records as filed in PubChem BioAssay.
# A selection: hits, their analogues and other compounds. The true share with any hit is near 9.4%.
# HTT aggregate – inhibitors of mutant huntingtin aggregate formation in PC12 cells; PC12 HttQ103-GFP aggregates, Acumen cytometry, 40 h; Potency, µM (doses to about 46.1 µM), inactives show at the highest dose activity change, negative = inhibition, hits mostly inhibitors; 220,000 tested, 1.1% active; also: potency is read from the fitted curve at half-maximal effect; % is scaled to controls: 0 for no effect and ±100 for the full control effect; nearly all actives have a fitted effect of over 60% in size
#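 Inducible Q103 Huntingtin exon 1–GFP PC12 line, 1500 cells/well in phenol red free DMEM with 5% equine and 5% calf serum. Tebufenozide 100 nM induced expression; compounds titrated; aggregates quantified by cytometry.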
# ALDH1A1 inh – blocks purified human ALDH1A1 activity; Purified ALDH1A1, NADH fluorescence, propionaldehyde substrate; Potency, µM (highest dose often 75.3 µM), inactives show at the highest dose activity, negative = inhibition, most hits filed as inhibitors; 220,000 tested, 7.3% active; AID 1030; active = well fitted inhibition curve with a large enough effect, not every such curve was filed as active; inconclusive = small, poorly fitted or top-dose-only effect, or another doubt; inactive = no such curve, though single readings can be large or run the other way;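 also: potency is read from the fitted curve at half-maximal effect; plate controls were no enzyme wells and a reference inhibitor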
# Target sequence (P00352 whole entry, looked up): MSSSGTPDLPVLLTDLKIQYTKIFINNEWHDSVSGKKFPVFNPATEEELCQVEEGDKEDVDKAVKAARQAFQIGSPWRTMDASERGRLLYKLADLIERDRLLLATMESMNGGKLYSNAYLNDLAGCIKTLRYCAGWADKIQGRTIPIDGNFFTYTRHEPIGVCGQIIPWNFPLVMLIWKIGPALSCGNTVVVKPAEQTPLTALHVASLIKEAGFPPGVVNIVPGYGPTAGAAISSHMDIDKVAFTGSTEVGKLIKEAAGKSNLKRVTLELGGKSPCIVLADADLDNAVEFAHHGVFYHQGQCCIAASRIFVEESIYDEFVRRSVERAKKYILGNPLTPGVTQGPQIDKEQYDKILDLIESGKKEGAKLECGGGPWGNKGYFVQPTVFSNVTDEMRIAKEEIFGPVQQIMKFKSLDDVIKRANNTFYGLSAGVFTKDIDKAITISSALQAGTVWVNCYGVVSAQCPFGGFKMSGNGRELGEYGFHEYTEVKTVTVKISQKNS
# HPGD block – HPGD (human) dehydrogenase inhibition. P15428. purified HPGD, NADH fluorescence kinetic, PGE2 substrate. Potency, µM, inactives show at the top dose activity change, negative = inhibition, hits mostly inhibitors. 150,000 tested, 4.3% active. AID 894; active = well fitted inhibition curve with a large enough effect, not every such curve was filed as active; inconclusive = small, poorly fitted or top-dose-only effect, or another doubt; inactive = no such curve, though single readings can be large or run the other way; also: potency is read from the fitted curve at half-maximal effect; % is scaled to controls: 0 for no effect and ±100 for the full control effect
#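 20 nM HPGD preincubated 15 min at room temperature with compound in 50 mM Tris-HCl pH 8, 0.01% Tween 20. Started with 1 mM NAD+ and 30 uM prostaglandin E2; NADH fluorescence (360/450 nm) read 5 times over 30-s intervals, last minus first.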
# IMPase cell inh – cell-permeable inhibitors of inositol monophosphatase (IMPase); inhibition (IP1 accumulation), % at 46.1 µM; P97697; CHO-M1 cells, IP1 accumulation, HTRF TR-FRET ratio; 120,000 tested, under 10 active; active = well fitted curve in the direction sought with a large enough effect in the signal ratio, not every such curve was filed as active; inconclusive = small, poorly fitted or top-dose-only effect, or a change in a side signal; inactive = no such curve, though single readings can be large or run the other way; the % refers to the signal ratio;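 also: cells stimulated with carbachol in lithium chloride buffer; plate controls were DMSO basal wells for no effect and reference inhibitor wells for full effect; higher means more IMPase inhibition seen as more IP1 and lower FRET ratio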
# Target sequence (P97697 whole entry, looked up): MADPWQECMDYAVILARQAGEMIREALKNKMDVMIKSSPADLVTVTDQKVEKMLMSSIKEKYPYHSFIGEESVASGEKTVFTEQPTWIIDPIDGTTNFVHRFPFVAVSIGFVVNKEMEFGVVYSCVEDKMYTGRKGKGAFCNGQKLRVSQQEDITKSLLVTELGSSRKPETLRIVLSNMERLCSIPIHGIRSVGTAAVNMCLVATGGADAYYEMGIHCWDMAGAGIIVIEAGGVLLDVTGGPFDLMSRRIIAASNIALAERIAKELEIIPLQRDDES
#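 CHO-M1 cells (CHO stably expressing M1 receptor), compound up to 46 uM final, stimulated with carbachol (50 uM as added) in buffer with 50mM LiCl, pH 7.4, 30 min at 37C. Cytosolic IP1 read by TR-FRET; AC50 from Hill fits.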
# HTT cytoprotect – protects HTT-Q103 PC12 cells, measured by ATP; PC12 HTT-Q103 induced, cytoprotection, ATP luminescence, 40 h; Potency, µM (titrated, usually from 56.4 µM), inactives show cytoprotection (ATP increase), usual class: activators; 230,000 tested, 0.14% active; also: potency is read from the fitted curve at half-maximal effect; % of control where 0% means no effect; nearly all actives have a fitted effect of over 45% in size
#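 PC12 cells stably carrying ecdysone-inducible Htt exon 1 (Q103)–GFP were induced with 100 nM tebufenozide (final) alongside library compounds in a dose series. Cytoprotection was scored as retained ATP by ATPlite luminescence.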
# IMPase Li inh – IMPase inhibition in cells with lithium potentiation; CHO-M1 cells, IP1 TR-FRET (IP-One), carbachol + lithium; Potency, µM (top dose mostly 59.4 µM), for inactives: top-dose activity, negative = IMPase inhibition, usual class: inhibitors; 210,000 tested, 0.35% active;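 also: IP1 builds up when IMPase is blocked and the TR-FRET signal falls; potency is read from the fitted curve at half-maximal effect; plate controls were basal vehicle for no effect and high inhibitor control for full effect; nearly all actives have a fitted effect of over 50% in size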
#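 Steps: plate 2000 CHO-M1 cells per well and culture 16–30 h; add compound and lithium; incubate 30 min, 37C; add d2-IP1 tracer and Eu cryptate anti-IP1 antibody in lysis buffer; read after 10 min at room temperature.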
# The depositor's hits bear a star; ? = inconclusive; nt = not tested or not shown; [ ] = dose if it differs, or a comment. Unless noted, calls follow the shape of the dose curve; as a rule, active = well fitted curve in the direction sought with a large enough effect; inconclusive = small, poorly fitted or top-dose-only effect, or another doubt; inactive = no such curve, though single readings can be large; an effect the other way counts as inactive or inconclusive.
SMILES,HTT aggregate,ALDH1A1 inh,HPGD block,IMPase cell inh,HTT cytoprotect,IMPase Li inh
CCOC(=O)Cc1c(C)nc2c(-c3cccc(Br)c3)c[nH]n2c1=O,11µM*,?,?,-1,-26%,11%[38.3 µM]
O=C(N/N=C/C=C/c1ccco1)c1ccncc1,-1%[9.22 µM],nt,nt,nt,30%[10 µM],nt
COc1ccc(CSc2ncn[nH]2)cc1[N+](=O)[O-],10%,?,-7%,nt,18%[10 µM],-6%
Cc1ccc(S(=O)(=O)N2CCCC2)cc1S(=O)(=O)N1CCCC1,-16%,18µM*,-11%,0,12%[10 µM],6%
C=CCOC(=O)C(C(C)=O)C(NC(=O)OC)c1ccc(Cl)cc1 (stereo not drawn),nt,11%[13.5 µM],nt,nt,-12%[10 µM],nt
CCn1c(=O)[nH]c(=O)c2c(N)c(C(=O)c3cc(F)ccc3F)sc21,28%[9.22 µM],nt,nt,nt,33%[10 µM],nt
CN(C)c1ccc(/C=N/O)cc1,-7%,-1%,nt,nt,-45%,16%
Cc1cccc(NC(=O)c2ccc(N3CCOCC3)c([N+](=O)[O-])c2)n1,-26%,?,nt,nt,-14%[10 µM],5%
CN(C1CCCCC1)S(=O)(=O)c1ccc2c(c1)c(=O)c(C(=O)NCCN1CCCC1)cn2C,?,7.9µM*,-10%,9,-10%,16%[38.3 µM]
CCOC(=O)C1CCCN(C(=O)Cn2sc3nc(C)cc(C)c3c2=O)C1 (stereo not drawn),?,?,?,13,-59%,29%[38.3 µM]
COc1ccc(NC2=C(Cl)C(=O)N(CCc3ccccc3)C2=O)c(OC)c1,?,?,16µM*,nt,5%[10 µM],11%
N=c1sccn1CC(=O)Nc1ccc(S(N)(=O)=O)cc1,3%[9.22 µM],7.1µM*,nt,nt,1%[10 µM],nt
CN(C)c1ncc2nc(-c3ccc(F)cc3)c(=O)n(CCc3ccccc3)c2n1,nt,?,nt,nt,1%,10µM*
Cc1ccc(-c2nc3ccccc3c(=O)n2Cc2ccccc2)cc1,-15%,16µM*,-3%,nt,-1%[10 µM],9%
C=CCn1c(O)c(N=NC(=S)Nc2ccccc2F)c2ccccc21,?,28µM*,nt,nt,-28%,0%
N=C1/C(=C/c2cccn2Cc2ccc(F)cc2)C(=O)N=C2SC=CN12,0.014µM*,-3%,nt,nt,-15%,2%
CCOC(=O)c1c(/N=C/c2cc(OC)cc([N+](=O)[O-])c2O)sc(C)c1C,18%,32µM*,-14%,-2,-3%[10 µM],6%
CC#CCN1c2ccccc2[C@]23C[C@@H](C(=O)OC)N(S(=O)(=O)c4ccc(C)cc4)C2=NC(C(=O)OC)=C(C(=O)OC)[C@H]13,nt,4%[13.5 µM],-6%,nt,-2%[10 µM],-1%
COC(=O)NC(CCc1ccccc1)C(C(C)=O)C(=O)OC (stereo not drawn),nt,7%,-4%,nt,0%,7%
COc1ccc(CNC(=O)COC(=O)/C=C/c2ccco2)cc1,14%,25µM*,nt,nt,28%[10 µM],7%
O=C(CCCn1c(=O)[nH]c2cc(Cl)ccc2c1=O)NC1CCCCCCC1,-6%,9%,-6%,-6,23%,4%[38.3 µM]
CC(=O)N(\C=C/C=C/C=C1\Sc2ccccc2C1=O)c1ccccc1,13%,18µM*,nt,nt,-45%[10 µM],4%
O=C1c2ccccc2C(=O)N1CCCCN(C(=O)c1ccc([N+](=O)[O-])cc1)c1ccc(Cl)cc1,-13%,1.6µM*,-6%,2,-26%,12%[38.3 µM]
CN(c1ccc(C(=O)NC2CC2)cc1)S(=O)(=O)c1ccccc1,-4%,14%,13µM*,10,-22%[0.074 µM],14%[38.3 µM]
Cn1c(=O)[nH]c(=O)c2c1nc(N1CCOCC1)n2Cc1ccccc1,nt,nt,nt,1,nt,nt
SMILES,HTT aggregate,ALDH1A1 inh,HPGD block,IMPase cell inh,HTT cytoprotect,IMPase Li inh
CC(=O)N1CSCC1C(=O)NNS(=O)(=O)c1ccccc1 (stereo not drawn),19%[9.22 µM],nt,nt,nt,15%[10 µM],nt
CCn1c2ccccc2c2nnc(SCC(=O)NCCOC)nc21,5%,-3%,16µM*,7,-15%[10 µM],6%[38.3 µM]
CCOC(=O)c1c(NC(=O)C(C)N2CCN(C(=O)c3ccco3)CC2)sc2c1CCCC2 (stereo not drawn),-52%,22µM*,?,5,-105%,47%[38.3 µM]
Cc1ccc(S(=O)(=O)N(CCC#N)C2CCCCC2)c2nsnc12,-26%,?,-18%,nt,nt,7%
Cn1c(-c2ccc(S(=O)(=O)N3CCCC3)cc2)csc1=Nc1ccc(Cl)c(Cl)c1,nt,nt,nt,-7,nt,nt
CNc1nc(SCc2ccc(C)cc2)nc2c1CCCC2,?,6.3µM*,?,17,-64%,27%[38.3 µM]
Cc1ccc(C)c(-n2nnnc2SCC(=O)Nc2cccc(-c3nnc4n3CCCCC4)c2)c1,?,7.1µM*,-17%,-1,-34%,-1%[38.3 µM]
COc1ccc(C(=O)Oc2c(CN3CCOCC3)cc(Cl)c3cccnc23)cc1OC,nt,nt,nt,nt,-28%,nt
CCCOc1ccc(Br)cc1-c1cc(-c2ccc(Cl)cc2)[nH]c1-c1ccncc1,nt,?,?,nt,2%,-17%
Cc1ccc(O)c(N)c1,nt,?,-9%,nt,-94%,5%
COc1ccc(S(=O)(=O)N2CCC(C(N)=O)(N3CCCCC3)CC2)cc1,-3%,18µM*,-4%,1,-2%,14%[38.3 µM]
COC(=O)CSc1nc(C)cc(C(F)(F)F)c1C#N,6%,1%,-1%,6,-10%,-7%[38.3 µM]
NC(=O)N/N=C/c1sc(=O)n(-c2ccccc2)c1Cl,-9%[9.22 µM],nt,nt,nt,4%[10 µM],nt
CCC(=O)c1ccccc1OCCCN1C(=O)NC(C)(C)C1=O,-6%,10µM*,-11%,4,15%,3%[38.3 µM]
O=C(O)c1cc2nc(-c3ccc(F)cc3)cc(C(F)(F)F)n2n1,24%,?,-29%,-17,-9%,-24%[38.3 µM]
Cc1ccc2[nH]c(=S)cc(C)c2c1,1%,3.2µM*,7.1µM*,4,-9%,?
O=C(CN1C(=O)CCC1=O)NCC12CC3CC(CC(C3)C1)C2,29%,1.1µM*,-5%,?,-4%,-20%[38.3 µM]
O=C1C2C3CCC(C3)C2C(=O)N1Cc1ccco1 (stereo not drawn),-1%,12µM*,-1%,nt,9%[0.074 µM],6%
O=C(O)CCC/C=C\C[C@@H]1C(/C=C/[C@@H](O)COc2cccc(C(F)(F)F)c2)[C@@H](O)C[C@@H]1O (stereo partly drawn),nt,3%,nt,nt,-31%,5%
c1ccc(Sc2ncnc3c2oc2ccccc23)cc1,-24%,?,32µM*,-10,-13%,-3%[38.3 µM]
Cc1cc(C(=O)OCC(=O)N2CC(C)CC(C)C2)c(C)o1 (stereo not drawn),-2%,14µM*,-8%,1,18%,6%[38.3 µM]
CCC1=C2CC[C@H]3C(=O)N(CC)C(=O)[C@H]3[C@H]2[C@@]2(Cc3ccccc3)C(=NCC3CC3)OC(=O)N2C1=O,nt,3%,-7%,nt,-8%,3%
CC(C)/C(=N/[N+](C)(C)C)c1ccccc1,nt,4%[13.5 µM],-5%,nt,3%[10 µM],8%
O=C(O)c1cc(=O)c2cccc(O)c2[nH]1,nt,-10%,-9%,nt,-6%,28%
